The full list was thinned out, with hits kept by preference.
Pf Dd2 inh: Plasmodium falciparum Dd2 growth inhibition | P. falciparum Dd2 growth, SYBR Green, 72 h | Potency, µM (doses to about 28.9 µM), for the others: at the highest dose activity, negative = inhibition, usual class: inhibitors | actives 4.3% (n = 120,000); active = well fitted inhibition curve with a large enough effect;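 note: plate controls were DMSO vehicle for no effect and reference drug for full effect; nearly all actives have a fitted effect of over 65% in size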
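Infected erythrocytes (Dd2, 0.3% parasitemia, 2.5% hematocrit final) are added to compound in RPMI-1640/Albumax II medium, grown 72 h at 37C in low oxygen, then lysed with saponin/Triton-X containing SYBR Green and read by fluorescence.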
* marks the source's active call; other numbers are inactive results; i = inactive; [ ] = remark or other dose. Potency is the fitted concentration of half-maximal effect.

SMILES | Pf Dd2 inh
O=C(c1ccccc1F)N1CCN(c2nc3ncccc3o2)CC1 | -16%[44.1 µM]
COc1ccc(-c2onc(C)c2C)cc1S(=O)(=O)NCC1CCN(Cc2cc(C)ccc2C)CC1 | 11µM*
CCCn1c(C)cnc1CC1CCCN(S(=O)(=O)CCC)C1 (configuration not stated) | -11%
Cc1ccc(C)c(N2CCN(S(=O)(=O)c3ccc4c(c3)CCCN4C(=O)C3CCC3)CC2)c1 | 6%
O=C(c1cc(C2CC2)[nH]n1)N1CCC2(CC1)NC(=O)N(c1cccc(F)c1)N2 | 25%
Cc1noc(C)c1S(=O)(=O)N1CCCC(Cc2nncn2C)C1 (configuration not stated) | -7%
Cc1ccc(N(CC(O)Cn2c3ccccc3c3ccccc32)S(=O)(=O)c2ccc(F)cc2)cc1 (configuration not stated) | 13µM*
O=C(Nc1ccc(F)cc1)c1ccc2c(c1)OCCN(CCC(F)(F)F)C2 | i
Cc1ccc(C(=O)N2CCC3(C2)C(=O)Nc2ccccc23)cc1 (configuration not stated) | -10%
CN(Cc1cc2ccccc2s1)C(=O)c1cc(CN2CCCC(O)C2)on1 (configuration not stated) | -19%
COc1ccc(F)cc1-c1ccc(C=O)cc1 | 3%[44.1 µM]
CCOc1ccccc1C(=O)Nc1cccc(-c2nnc3n2CCCC3)c1 | 5µM*
CC(C)c1ccc(NC(=O)c2ccc(F)c(S(=O)(=O)N3CCCCCC3)c2)cc1 | 21%
O=C(NCCc1cccc(F)c1)C1CC(=O)N(c2n[nH]c3ccccc23)C1 (configuration not stated) | -17%
O=C(Cn1cccc1-c1nc(-c2ccc(F)cc2)no1)NC1CCCCC1 | i
CC(C)CN[C@H]1[C@H](O)[C@@H](N2CCC(Cc3ccccc3)CC2)[C@@H]2OC[C@H]1O2 | 4µM*
O=C(CN1Cc2nc(OCc3ccc(F)cc3)ccc2OCC1=O)N1CCCC1 | i
CCCc1cc(CN(C)c2nc(CCN)nc3sc(C)c(C)c23)[nH]n1 | 10µM*
CN1CC(=O)N(c2ccc(Cl)cc2)Cc2c1ncnc2N1CCC(Cc2ccccc2)CC1 | 13µM*
CCc1ccc(-n2c(=O)c3c4c(sc3n(Cc3ccc(F)cc3)c2=O)CCCC4)cc1 | -13%
CCCC1(C2CCN(C(=O)CCCn3cncn3)CC2)NC(=O)NC1=O (configuration not stated) | -17%
Cc1ccc(Cn2ccn3nc4c(c3c2=O)CCCC4)cc1 | -1%
Cc1ccc(N2C(=S)N[C@H]3[C@@H](O)[C@H](O)C[C@@H](C(=O)N4CCCCC4)[C@H]32)cc1 | i
CC1CCN(Cc2ccccc2OCC(O)CN2CCSCC2)CC1 (configuration not stated) | 4.5µM*
C#CCN(C)Cc1nc(C2(O)CCN(C(=O)c3ccccc3)CC2)cs1 | -11%[44.1 µM]
SMILES | Pf Dd2 inh
Cc1nc([C@@H]2CN(S(=O)(=O)c3ccc4c(c3)CCC4)C[C@H]2C(N)=O)n[nH]1 | -15%
O=C1COc2ccc(-c3ccncc3)nc2CN1Cc1ccc(C(F)(F)F)cc1 | -33%[44.1 µM]
CN1CCOc2c(C(=O)NCC[S+](C)(=O)[O-])cc(-c3ccccc3F)cc21 | i
CCc1cc(C(=O)Nc2cnn(Cc3ccccc3C)c2)no1 | 0%
O=C(Nc1cccn2cnnc12)c1ccc(S(=O)(=O)NCCO)cc1 | -11%
Cc1ccc(-c2noc(-c3ccccc3NC(=O)C3CC(=O)N(c4ccc(C)cc4)C3)n2)cc1 (configuration not stated) | 1.4µM*
Cc1ccc(O)c(NC(=O)c2noc3c2CCCCC3)c1 | 4.5µM*
CN(C)c1cccc(-c2cn(C)c(=O)n3cc(CN4CC[S+](=O)([O-])CC4)nc23)c1 | -18%[44.1 µM]
Clc1ccc2nc(-c3ccc(Br)o3)c(Nc3ccc4c(c3)OCCO4)n2c1 | i
O=C(c1cc(F)ccc1F)N1CCCN(CCc2ccccc2)c2ccccc21 | i
Cc1ccc(C(=O)N2CCC(n3cc(-c4nc(C)no4)nn3)C2)c(C)c1 (configuration not stated) | -22%
COc1ccc(-c2cn3c(n2)CO[C@@H](CNS(=O)(=O)c2ccc(C)cc2)C3)cc1 | 13µM*
COc1ccccc1C(=O)NCC1Cn2cccc2C(=O)N1CC(C)C (configuration not stated) | -25%
Fc1ccc(-c2cc(CC3(NCc4cccnc4)COC3)no2)cc1 | -11%[44.1 µM]
O=C1CCN(Cc2ccccc2OCC(O)CN2CCCCC2)CCN1 (configuration not stated) | -8%
CCOC(=O)c1cccc(NC(=O)c2ccc3nc(C(C)C)oc3c2)c1 | i
CCOC(=O)N1CCN(Cc2nc3cc(NC(=O)c4cccc(C)c4)ccc3n2C(C)C)CC1 | 6.3µM*
O=C(c1ccc(-n2cnnn2)cc1O)N1CCCC(CCc2ccc(F)cc2)C1 (configuration not stated) | 13µM*
COc1ccc(C(=O)N2CC[C@@](O)(C3CCOCC3)[C@H](C)C2)o1 | 5%
C=CCN1CCN(C(=O)CCC[C@@H]2[C@H]3CCCN4CCC[C@@H](CN2Cc2ccccc2)[C@@H]34)CC1 | i
CC1=C[C@@H](CN(C)CCO)[C@H](C(C)C)C[C@H]1Cc1nnc(-c2ccccc2F)o1 | 13µM*
CN1CCC([C@@H]2CN(S(=O)(=O)c3ccc4c(c3)CCC4)C[C@H]2C(N)=O)CC1 | 9%
O=C(NC1CC1)[C@@H]1CN(Cc2ccc(OC(F)(F)F)cc2)C[C@H]1CO | 13µM*
Cn1ccc(CN2CCn3c(nn(-c4ccc(F)cc4F)c3=O)C2)n1 | -2%
O=C([C@@H]1C[C@H](Oc2ccccc2)CN1C(=O)CC1CCCC1)N1CCCC1 | i
SMILES | Pf Dd2 inh
CC(C)c1ccc(NS(=O)(=O)c2ccc3[nH]c(=O)ccc3c2)cc1 | -2%
O=C(Nc1ccccc1F)N1CC2CCC(C1)N2Cc1ccc(-c2ccsc2)cc1 | -4%
COc1cc2nc(Nc3cccc(F)c3)nc(N)c2cc1OC | 2.2µM*
O=C(NCCN1CCOC1=O)c1cn(Cc2ccccc2C(F)(F)F)nn1 | 2%
O=C(CCC1N=C2c3ccccc3N=C(SCC(=O)Nc3ccccc3F)N2C1=O)NCc1cccs1 (configuration not stated) | -27%
CCC(C)NC(=O)c1sc2nc(C)c(C(=O)Nc3ccc(C)cc3C)c(-c3ccc(Cl)cc3)c2c1N (configuration not stated) | -5%
COC[C@H]1CCCN1[C@@H]1[C@H](O)[C@H](CO)O[C@@H]1CNC(=O)Nc1cccc(Cl)c1 | i
COCCn1cc2c3c(cccc31)CN(C(=O)c1cccc(Cl)c1)CC2 | -1%
COc1ccc(Cn2c(C3CCN(C(=O)c4ccc(OC)cc4)CC3)n[nH]c2=O)cc1 | -23%
O=C(Nc1ccc(F)cc1)N[C@H]1[C@H](O)[C@@H](N2CCC(Cc3ccccc3)CC2)[C@@H]2OC[C@H]1O2 | i
CCCNC(=O)N1CCCN(Cc2ccc3c(c2)OCO3)c2ccccc21 | i
Cc1nc(C2CCCN(C(=O)CCC(C)C)C2)cc(N2CCCC2)n1 (configuration not stated) | -28%
CCc1ccc(Cn2c(CNS(=O)(=O)c3ccc(C)c(C)c3)nc3cccnc32)cc1 | -15%
CCCS(=O)(=O)N1CCC2(CC1)CN(C(C)=O)CC2COC (configuration not stated) | 8%

Screening data (PubChem)
